PfGluPho inh = PfG6PD (Plasmodium falciparum) enzyme inhibition | PfGluPho enzyme, NADPH resazurin-diaphorase fluorescence | inhibition, % at 20 µM | 350,000 compounds, 0.78% hits;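 active = inhibition reaching at least a set limit at 20 µM in the primary screen, cut at about 59% in these data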;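 note: 0% = DMSO wells with substrate and 100% = DMSO wells lacking glucose-6-phosphate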
PfM18AAP inh-1 = PfM18AAP enzyme inhibition; inhibition, % at 7.35 µM; 290,000 compounds, 1.2% hits; recombinant PfM18AAP, H-Glu-NHMec fluorogenic cleavage; AID 1822;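 active = inhibition above the campaign mean inhibition over all tested compounds plus 3 SD, cut at about 28% in these data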;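 note: 0% = plate median of test compound wells and 100% = 2 mM ZnCl2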
UHRF1 binding = blocks human UHRF1 binding to methylated DNA | AID 687016 | UHRF1 binding to methylated oligo, TR-FRET | 370,000 compounds, 0.75% hits | Q96T88 | inhibition, % at 4.4 µM; in the data active = inhibition above about 21%;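 note: UHRF1 SRA domain binding a hemimethylated CpG hairpin DNA probe; 0% = median of test compound wells and 100% = reference inhibitor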
MBD2 DNA inh = inhibitors of human MBD2 binding to methylated oligonucleotide. AID 686964. inhibition, % at 4.4 µM. 370,000 compounds, 0.31% hits. TR-FRET; in the data active = inhibition above about 13%
PRMT1 FP inh = PRMT1 (human) inhibition, primary screen; recombinant PRMT1, activity-based probe fluorescence polarization; AID 652257; Q99873; 370,000 compounds, 1.3% hits; inhibition, % at 2.79 µM;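 active = inhibition above about 21% made by adding two undisclosed values, limit read from the data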
PfM18AAP inh-2 = confirmation of Plasmodium falciparum M18 aspartyl aminopeptidase inhibitors; shares compounds with PfM18AAP inh-1; recombinant PfM18AAP, H-Glu-NHMec fluorogenic cleavage; inhibition, % at 7.35 µM; 2,400 compounds, 28% hits;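 active = mean inhibition over replicate wells above the hit cutoff set for the earlier primary screen, cut at about 29% in these data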;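 note: 0% = median of test compound wells and 100% = 2 mM ZnCl2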
CTSL1 confirm = Cathepsin L (human) inhibition, confirmation | shares compounds with PfM18AAP inh-1 | purified cathepsin L1, Z-Leu-Arg-MCA fluorescence | inhibition, % at 5.96 µM | 2,400 tested, under 10 active;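 active = average inhibition across replicates above the hit cutoff set in the earlier primary screen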;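 note: 0% = median of test compound wells and 100% = Z-Phe-Ala-diazomethylketone 1 µM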
Target sequence (P07711 whole entry, looked up): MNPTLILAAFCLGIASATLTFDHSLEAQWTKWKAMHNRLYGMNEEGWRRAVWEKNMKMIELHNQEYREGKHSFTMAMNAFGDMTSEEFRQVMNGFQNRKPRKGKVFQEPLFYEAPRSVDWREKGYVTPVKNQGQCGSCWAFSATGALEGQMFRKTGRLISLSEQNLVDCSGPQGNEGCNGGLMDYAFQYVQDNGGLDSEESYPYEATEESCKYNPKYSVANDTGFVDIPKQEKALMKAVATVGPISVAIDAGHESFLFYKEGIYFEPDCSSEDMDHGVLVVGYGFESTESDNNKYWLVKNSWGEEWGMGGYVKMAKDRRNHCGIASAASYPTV
Numbers without * were called inactive; · = no result shown. Most compounds without a hit are left out; they make up all but 3.3% or so of the library.

SMILES	PfGluPho inh	PfM18AAP inh-1	UHRF1 binding	MBD2 DNA inh	PRMT1 FP inh	PfM18AAP inh-2	CTSL1 confirm
Cc1cc(N2CCN(C(=O)OC(C)(C)C)C[C@H]2C)ccc1N1CCN(Cc2ccccc2)[C@@H](C)C1	·	·	-1	2	5	·	·
CCN(CC)c1ccc2nc3c4ccccc4c(=O)cc-3oc2c1	-3	38*	6	4	5	-41	-4
C/C(=N\NC(=O)c1ccccc1)c1ccc(NC(=O)c2cccs2)cc1	2	-2	1	-1	-1	·	·
O=S(=O)(NNc1cccc(Cl)n1)c1ccc(Cl)cc1	36	72*	1	-2	5	49*	-1
CCOc1ccc(N2C(=O)/C(=C/c3cccs3)N(CC(=O)OC)C2=S)cc1	2	0	0	-2	-1	·	·
O=C1Nc2ccccc2/C1=N\N=C\c1ccc(O)c(O)c1	-26	48*	-2	-8	33*	47*	11
CCCCn1cnc2c(=S)nc(N)[nH]c21	48	40*	-2	-2	1	-10	-5
NC(=S)NNC(=O)Nc1ccc(Cl)c(Cl)c1	31	35*	-5	-3	-2	14	2
O=c1oc2ccccc2c2oc3cc(O)c(O)cc3c12	-5	68*	-10	-4	5	74*	3
CCC(=O)Nc1ccc(C(=O)COC(=O)Cc2ccsc2)cc1	11	·	-1	4	-1	·	·
COc1ccc(/C(C)=N\Nc2nc(-c3ccccc3)cc(=O)[nH]2)cc1	-5	40*	1	-5	5	-31	5
Nc1nonc1-n1nnc(C(=O)N/N=C/c2cccc(Cl)c2Cl)c1CN1CCCC1	10	1	0	1	4	·	·
Cc1nnc(N/N=C/c2ccccc2C(F)(F)F)n1N	29	39*	2	-4	1	-34	2
CCOc1ccc(NC(=O)c2cc(-c3ccc(Cl)cc3)nc3ccccc23)cc1	·	·	1	0	-4	·	·
CN(CC(=O)Nc1ccccc1Cl)C(=O)c1ccccc1Sc1ccccc1C#N	11	·	1	-6	-3	·	·
Cc1nc2ccccn2c1-c1csc(Nc2ccc(C(=O)O)cc2)n1	16	43*	2	-2	-3	23	0
COc1ccc(/C=N/Nc2nn3cnnc3c3ccccc23)cc1	20	38*	2	-7	4	-48	3
COc1ccc(OC)c(C2CC(=O)NC(SC)=C2C#N)c1 (stereo not drawn)	28	-2	-2	-2	2	·	·
CNC(=S)n1cnc(N)n1	-10	40*	4	3	-4	-34	0
O=C(/C=C/c1ccccc1)n1cnnc1SC/C=C/c1ccccc1	1	41*	-1	-4	3	27	-5
CSc1ccc(C(=S)N2CCN(C(c3ccccc3)c3ccccc3)CC2)cc1	56	41*	0	4	7	-5	-1
COCCCn1c(C)nnc1SCC(=O)Nc1cccc(C)c1	14	3	0	0	-3	·	·
CC(C)N=c1scc(-c2ccco2)n1/N=C/c1ccc(O)c(O)c1	12	45*	1	-2	8	49*	0
CCCCN(C(=O)CCN1C(=O)C2CC=CCC2C1=O)c1c(N)n(CCCC)c(=O)[nH]c1=O (stereo not drawn)	-6	·	5	3	1	·	·
CC(=O)NNc1nc2ccccc2s1	-3	51*	3	0	3	16	2
SMILES	PfGluPho inh	PfM18AAP inh-1	UHRF1 binding	MBD2 DNA inh	PRMT1 FP inh	PfM18AAP inh-2	CTSL1 confirm
CC(=O)N1c2ccccc2C(=O)NCC1C(=O)NC(C)(C)C (stereo not drawn)	·	·	-1	6	4	·	·
Cc1ccc2ncccc2c1[N+](=O)[O-]	1	5	-5	-3	3	·	·
Cc1cc(C)c(-c2cc(C(=O)Nc3c(C)n(C)n(-c4ccccc4)c3=O)[nH]n2)c(O)c1	-12	41*	-4	-2	1	-17	4
COc1ccccc1CNc1ccc(CNc2ncn[nH]2)cc1	-17	33*	3	-1	0	-17	1
Nn1cnnc1N/N=C/c1ccc(Cl)cc1Cl	35	48*	11	-4	5	-21	1
COc1cc(CNc2ccc(CNc3ncn[nH]3)cc2)ccc1OCc1ccccc1	25	47*	-1	6	2	-5	4
Cc1ccc(C(=O)COC(=O)CNC(=O)COc2ccccc2C)cc1C	3	-16	0	-1	1	·	·
CCc1c(C(=O)C(C)O)c2n3c1CCC[C@@H]3CC2 (stereo partly drawn)	·	·	1	9	4	·	·
O=C(NNC(=O)c1cccs1)Nc1cccc(Cl)c1	-2	60*	0	2	1	20	3
C[C@H]1COc2c3ccc(I)cc3nn21	·	·	5	7	1	·	·
Oc1ccc2c(c1)C1CCCC1(N1CCOCC1)O2 (stereo not drawn)	14	36*	14	2	27*	-17	-4
O=C(NCCC1CCCC1)c1cccs1	6	53*	-1	-5	0	-39	-10
CCOC(=O)Cc1cc(=O)n2[nH]c(-c3ccccc3)cc2n1	18	-2	·	·	·	·	·
COc1ccc(CN2CC(C(=O)NCCCN3CCCCCC3)CC2=O)cc1 (stereo not drawn)	10	-14	1	-3	0	·	·
COc1cc(OC)nc(Oc2ccccc2C=O)n1	11	·	-6	-1	0	·	·
Nn1c(SCC(=O)Nc2ccccc2-c2ccccc2)nnc1-c1cc(-c2ccc(F)cc2)n[nH]1	·	·	-2	-7	-1	·	·
COc1ccc(-n2cc(-c3ccc(OC)c(OC)c3)[nH]c2=S)cc1	56	41*	-1	4	13	4	10
O=C(NCc1ccc(F)cc1)c1noc2c1CCCC2	-3	-19	·	·	·	·	·
COc1ccc(/C=N\NC(=O)c2cc(O)c(O)c(O)c2)cc1CN1CCN(c2ccc(F)cc2)CC1	39	38*	11	-1	7	-13	-1
CC(=O)Nc1ccc(N/C=C/C(=O)c2ccco2)cc1	4	5	-1	0	-1	·	·
C/C(=N\Nc1nc2ccccc2c(=O)n1O)c1ccco1	38	38*	2	-3	36*	7	-2
O=C1CCC[C@H]2C[C@H](NCc3ccco3)CC[C@]23CCCN13	·	·	1	0	-2	·	·
Cc1ccc(S(=O)(=O)Nc2ccc(O)c3cccnc23)cc1	27	49*	-1	3	21*	30*	-11
COc1cc(C=NNC(=O)CN2CCN(Cc3ccc(C)cc3)CC2)cc(OC)c1O	·	·	-1	-1	-3	·	·

Screening data as filed in PubChem.
